The panel holds about 83,000 compounds, 20% with a hit somewhere; the sample as a whole holds those more often.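 Treatment: one concentration, 48 hours, 96-well format. Scoring: percent growth, with anything below 10 considered active.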 Values without a mark were called inactive. Active and inactive are the calls of the source.
The compounds below were run on NCI-H226 lung (assay: NCI-60 one-dose screen, 48 h (100 = growth as untreated, 0 = no growth, -100 = all killed)). Settings: 10 µM unless noted.
Method: Growth inhibition of the NCI-H226 human Non-Small Cell Lung tumor cell line is measured as a screen for anti-cancer activity. Cells are grown in 96 well plates and exposed to the test compound for 48 hours. Compounds are tested at a single concentration, which is 10^-5 M for most compounds. The reported endpoint is percent growth (GI% or GIPRCNT), where numbers from 0 - 100% represent growth inhibition, and numbers from -100% - 0 represent cell death. For example, a value of 40 represents 60% growth inhibition. A value of 0 means no net growth occurred over the course of the experiment. A value of -40 indicates 40% of cells at the beginning of the experiment died by the end of the experiment. A value of -100 means all cells are dead at the end of the experiment.
NCI-60 Human Tumor Cell Lines Screen was performed using the standard one-dose NCI protocol, which is described in more detail at https://dtp.cancer.gov/discovery_development/nci-60/default.htm.
Compounds with GIPRCNT values below 10 were considered active. Activity score was based on GIPRCNT using the following formula: […]
Score is 0 for GIPRCNT values of 100 or above, 50 for GIPRCNT values of 0, and 100 for GIPRCNT values of -100.

SMILES | growth
Cc1ccc2[nH]c(-c3ccc(S(C)(=O)=O)cc3)c(/C=N/N=C(N)N)c2c1 | 76.6%
NC(=S)N/N=C/c1cn(-c2ccccc2)nc1-c1cc2ccccc2oc1=O | 81.3%
N#Cc1c(N2CCOCC2)nc(=S)[nH]c1-c1ccccc1 | 72.5%
COc1ccc(-c2cn(-c3ccc(Cl)cc3)c(SCC(=O)c3ccc([N+](=O)[O-])cc3)n2)cc1 | 91.3%
CCCCCCCCNc1cc2c3c(c1)CCCN3CCC2 | 39.1%
CC(C)CSc1oc(-c2ccccc2)nc1S(=O)(=O)c1ccccc1 | 75.7%
COc1cc2cc(NCc3ccc(OC(F)F)cc3)nc(C)c2cc1OC | 75.5%
CCN(CC)CCNC(=O)c1ccc(-c2nc3ccc4[nH]ncc4c3c3c2CCCC3)cc1 | 64.7%
O=C(Cn1cc(CN2C(=O)c3ccccc3S2(=O)=O)nn1)Nc1cccc(Cl)c1 | 117%
COc1cc2c(cc1O)[C@@]1(C)[C@H](c3ccccc3Br)OC(=O)N1CC2 | 83.9%
Cc1ccc(N=Nc2c(N)nn(-c3ccccc3)c2N)cc1 | 76%
O=C1CCCc2nc3sc4c(=O)n(-c5ccccc5Cl)nnc4c3cc21 | 89.1%
Cc1ccccc1CNc1c2ccccc2nc2ccccc12 | 31.5%
N=C(N)SCc1cccc2c(CSC(=N)N)cccc12 | 87.9%
C=C1C(=O)O[C@H]2[C@H]1CC/C(COC(=O)c1cc3cc(F)ccc3[nH]1)=C\CC[C@@]1(C)O[C@@H]21 | -41.3% (active)
O=C1OCC2=C1C(c1cccc(C(F)(F)F)c1)c1cc3c(cc1N2CCO)OCO3 (stereo not given) | 66%
O=C(NCc1ccc2c(c1)OCO2)NCC1CCCC(CNC(=O)NCc2ccc3c(c2)OCO3)C1 (stereo not given) | 100%
CC(C(=O)O)n1c(O)c(C=Nc2cccnc2)sc1=S (stereo not given) | 85.3%
COc1ccc(NC(=O)c2ccc(C(=O)Nc3ccc(OC)cc3OC)cc2)c(OC)c1 | 71.5%
Cn1cc(-c2ccc3cc(-c4ccc(CC(=O)Nc5cc(C(C)(C)C)on5)cc4)cnc3c2)cn1 | 43%

SMILES | growth
O=C1Nc2ccc(F)cc2/C1=C\c1nc(-c2ccccc2F)n2ccccc12 | 104%
CCCCc1oc2ccccc2c1C(=O)c1ccc(O)cc1 | 92.8%
CCN(CC)CCOc1ccc(Nc2ncc3cc(-c4ccc(O)cc4)c(=O)n(C)c3n2)cc1 | 43.8%
CN1CCN(c2ccc(NC(=O)c3cncnc3Nc3ccc4c(ccn4Cc4cccc(F)c4)c3)cc2)CC1 | 85.5%
O=C1Nc2ccccc2/C1=C/c1cn(C[C@@H](O)Cn2c3ccccc3c(=O)c3ccccc32)c2ccccc12 | 63.1%
Cc1nn(-c2ccccc2)c(/N=C/N(C)C)c1/C=C/C(=O)c1ccc(Cl)cc1 | 98.3%
CCN=C1C=CC(=C(c2ccc(N(C)C)cc2)c2ccc(N(C)C)cc2)c2ccccc21 | -7.49% (active)
CCN(CC)c1ccc(/C=N/NC(=O)c2ccc(Nc3ccnc(C(F)(F)F)c3)cc2)c(O)c1 | -3.5% (active)
O=C(O)CCCn1c(SCc2c(Cl)cccc2Cl)nc2ccsc2c1=O | 43.4%
CC(C)CN1CC(C(=O)Nc2ccc3c(c2)-c2ccccc2C3)CC1=O (stereo not given) | 64.9% [50 µM]
CCCCCCCCCCCCCCCCOC(=O)c1c(C)[nH]c(/C=C2\N=C(c3ccc[nH]3)C=C2OC)c1C | 6.67% (active)
Cn1ccnc1C(=O)/C=C/c1ccc(C(=O)Nc2ccc(F)cc2)cc1 | 13.8%
O=C1OCC2=C1C(c1cccc(F)c1)c1cc3c(cc1N2CCO)OCO3 (stereo not given) | 67.6%
CO[C@H](C(=O)[C@@H](O)[C@@H](C)O)[C@@H]1Cc2cc3cc(O[C@H]4C[C@@H](O[C@H]5C[C@@H](O)[C@H](O)C(C)O5)[C@H](O)C(C)O4)c(C)c(O)c3c(O)c2C(=O)[C@H]1O[C@H]1C[C@@H](O[C@H]2C[C@@H](O[C@H]3C[C@@H](OC)[C@H](O)C(C)O3)[C@@H](O)C(C)O2)C(O)(O)C(C)O1 (stereo not given in full) | -20.8% (active)
CC[C@]12C=CCN3CC[C@@]4(c5ccc(OC)cc5N(C)[C@H]4[C@@](O)(C(=O)OC)[C@@H]1OC(=O)CCCN1CCOCC1)[C@@H]32 | 108%
Cn1c(/C=C/[N+](=O)[O-])cc2ccccc21 | 4.78% (active)
CCCCN1C(=O)/C(=c2\sc3n(c2=O)NC2C(N=3)N(CC)C(=O)N2CC)c2ccccc21 (stereo not given) | 70.4%
O=C(Cn1nnc2ccccc21)Nc1ccc(-c2nc3ccccc3s2)cc1 | 67.5%
O=C(Nc1ccccc1O)c1ccccc1Nc1ccnc(C(F)(F)F)c1 | 70.4%
COc1ccc2nc(Cl)c(/C=C/C(=O)c3ccc(NC(=O)CSc4nnc(-c5ccc(Cl)c(Cl)c5)n4-c4ccccc4)cc3)cc2c1 | 96.8%

Reference: PubChem BioAssay (NCI)
